CRFBP-R2 agonist = agonists of human CRF-binding protein/CRF-R2 receptor complex. HEK293 CRF-R2/CRF-BP, calcium dye fluorescence (FLIPR); percent of saturating CRF peptide response. 0.46% of 350,000 active. activation, % at 13.2 µM;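 active = activation of at least 50%, plus an integration ratio under a set limit after plate pattern correction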;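 also: plate controls were neutral control wells without compound for no effect and CRF at EC100 for full effect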
ABCB6 inh MLPCN = inhibitors of human ABC transporter ABCB6; AID 602162; K562-ABCB6 porphyrin accumulation, flow cytometry, 1 h; stronger effect = lower value; Q9NP58; 0.19% of 360,000 active; fluorescence ratio to DMSO, % at 10 µM;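 active = fluorescence ratio to DMSO below 75%, the collection mean minus 3 SD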;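 also: signal is porphyrin accumulated inside mitochondria; 100% equals median channel fluorescence of DMSO control wells; lower ratio means ABCB6 inhibition with less porphyrin fluorescence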
Target sequence (Q9NP58 whole entry, looked up): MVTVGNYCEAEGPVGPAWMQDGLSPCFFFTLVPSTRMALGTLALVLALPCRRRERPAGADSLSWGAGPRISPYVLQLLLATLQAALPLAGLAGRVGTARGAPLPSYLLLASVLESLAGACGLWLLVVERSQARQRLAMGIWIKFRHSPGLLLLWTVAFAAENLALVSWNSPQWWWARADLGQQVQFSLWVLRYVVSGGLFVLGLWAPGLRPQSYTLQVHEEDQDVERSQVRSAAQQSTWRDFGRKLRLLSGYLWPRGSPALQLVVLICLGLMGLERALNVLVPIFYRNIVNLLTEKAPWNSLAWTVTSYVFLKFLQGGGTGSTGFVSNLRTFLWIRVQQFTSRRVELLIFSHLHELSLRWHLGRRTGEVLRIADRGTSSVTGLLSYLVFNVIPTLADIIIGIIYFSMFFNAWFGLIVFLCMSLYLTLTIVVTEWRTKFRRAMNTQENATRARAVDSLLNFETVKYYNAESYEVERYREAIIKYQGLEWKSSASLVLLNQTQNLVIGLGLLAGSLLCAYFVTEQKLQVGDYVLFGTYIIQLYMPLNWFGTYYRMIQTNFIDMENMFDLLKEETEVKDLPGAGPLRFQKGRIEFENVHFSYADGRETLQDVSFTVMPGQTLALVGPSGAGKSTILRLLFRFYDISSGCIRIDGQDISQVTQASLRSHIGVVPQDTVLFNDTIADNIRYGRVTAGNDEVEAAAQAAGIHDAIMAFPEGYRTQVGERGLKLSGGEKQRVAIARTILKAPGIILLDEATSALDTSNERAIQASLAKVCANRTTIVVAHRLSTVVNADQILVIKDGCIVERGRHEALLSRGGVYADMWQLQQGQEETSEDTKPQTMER
CRFBP-R2 block = antagonists of CRF-binding protein/CRF-R2 receptor complex | 0.59% of 350,000 active | HEK293 CRF-R2/CRF-BP, CRF-induced calcium fluorescence | inhibition, % at 11.8 µM;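 active = inhibition of the ligand-induced calcium signal above about 50% at the single tested concentration, limit read from the data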
MEKK3 PB1 HTS = raises or lowers MEK5 binding to the human MEKK3 PB1 domain | bead-based flow cytometry, Alexa488-MEK5 binding to MEKK3; actives lie on both sides; 0 = blocked by unlabeled MEK5, 100 = vehicle | AID 1529 | 1.4% of 290,000 active | binding response (% of control), % at 10 µM | Q99759;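 active = binding response more than 3 SD above or below the average of its plate-row segment, actives on both sides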;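 also: Alexa488 bead fluorescence after subtracting the streptavidin-only scavenger bead signal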
MEKK2wt PB1 HTS = raises or lowers MEK5 binding to wildtype human MEKK2 PB1 domain; 1.1% of 290,000 active; bead flow cytometry, Alexa488-MEK5 binding to MEKK2 WT; actives lie on both sides; Q9Y2U5; binding response (% of control), % at 10 µM; in the data active = binding response below about 67% or above about 130%
MEKK2 mut-MEK5 = signal of MEK5 binding to mutant human MEKK2 PB1 domain; AID 1530; bead flow cytometry, Alexa488-MEK5 binding to MEKK2 mutant; 0.35% of 290,000 active; percent response, % at 10 µM; in the data active = percent response above about 24%, passing the limit was not always enough
MEKK2wt confirm = raises or lowers MEK5 binding to wildtype human MEKK2, retest. shares compounds with MEKK3 PB1 HTS. bead flow cytometry, Alexa488-MEK5 binding to MEKK2 WT; actives lie on both sides. binding response (% of control), % at 10 µM. 2.4% of 5,900 active. AID 1892; in the data active = binding response below about 16% or above about 210%; inactive = in between
MEKK2mut-MEK5 = signal of MEK5 binding to mutant human MEKK2, retest; 2% of 5,900 active; bead flow cytometry, Alexa488-MEK5 binding to MEKK2 mutant; AID 1893; percent response, % at 10 µM; shares compounds with MEKK3 PB1 HTS; in the data active = percent response mostly above about 71%, no sharp cut-off; inactive = mostly below about 38%;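 also: higher means compound restores mutant binding toward wildtype level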
MEKK3-MEK5 inh = confirmation of inhibitors of MEK5 binding to human MEKK3 | 1.8% of 5,900 active | bead flow cytometry, Alexa488-MEK5 binding to MEKK3; stronger effect = lower value | shares compounds with MEKK3 PB1 HTS | binding response (% of control), % at 10 µM | AID 1894;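 active = binding response below 72% of control, or above a set upper limit, though filed actives all read lower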;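 also: 100% = DMSO only wells and 0% = binding blocked by excess unlabeled MEK5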
Starred values were filed as active, the others as inactive; i = inactive; / = not tested or not shown; [ ] = remark or other dose. In the library only some 2.9% were active in any assay of this set; here they are far more common.

SMILES	CRFBP-R2 agonist	ABCB6 inh MLPCN	CRFBP-R2 block	MEKK3 PB1 HTS	MEKK2wt PB1 HTS	MEKK2 mut-MEK5	MEKK2wt confirm	MEKK2mut-MEK5	MEKK3-MEK5 inh
COc1cc(C(=O)NCCCOC(C)C)ccc1OC1CCN(C(C)=O)CC1	0.2	96.0	5.0	105.0	109.0	7.0	/	/	/
COc1ccc(N=C2SC(C(=O)Nc3ccc(C(=O)O)cc3)CC(=O)N2Cc2cccs2)cc1 (stereo not given)	-1.5	99.0	21.9	131.0*	122.0	24.0	104.0	2.0	107.0
Cc1ccccc1NC(=O)COC(=O)CCc1c[nH]c2ccccc12	-0.9	98.0	-1.8	/	/	/	/	/	/
O=C(COC(=O)c1ccccc1C(=O)c1ccccc1)NCCc1ccc(Cl)cc1Cl	17.0	100.0	31.4	130.0*	96.0	-2.0	102.0	-3.0	101.0
COc1cccc(NC(=O)CSc2nc3c([nH]c4ccccc43)c(=O)n2C)c1	-0.7	104.0	15.9	101.0	101.0	2.0	/	/	/
O=c1c(/C=C(\O)c2ccc(F)cc2)nc2ccccc2n1-c1ccccc1	163.1*	i	-117.9	83.0	45.0*[inhibitor]	1.0	66.0	-21.0	94.0
COc1cc(/C=N/N(C)C)ccc1OC(=O)c1ccco1	1.4	94.0	-1.3	106.0	104.0	-1.0	/	/	/
Cc1cccc(-c2ccc(NC(=O)C3CCN(CC4CC4)CC3)cc2)c1	-0.3	100.0	-15.2	121.0	159.0*	35.0*	134.0	28.0	102.0
CCCN(C(=O)COC(=O)COc1c(C)cccc1C)c1c(N)n(Cc2ccccc2)c(=O)[nH]c1=O	1.4	96.0	2.5	/	/	/	/	/	/
Cc1ccc(NC(=S)NCCCN2CCOCC2)cc1C	-1.6	91.0	3.4	103.0	108.0	1.0	/	/	/
CN1CCc2c(n(CC(O)CNCc3ccccc3)c3ccccc23)C1=O (stereo not given)	0.9	111.0	-1.7	114.0	114.0	-4.0	/	/	/
O=C(Nc1ccc(C(=O)O)cc1)Nc1ccc([N+](=O)[O-])cc1	0.4	99.0	3.6	100.0	102.0	2.0	/	/	/
O=C(c1ccc(Cl)nc1)N1CCc2ccccc2C1	8.4	102.0	0.7	14.0*[inhibitor]	21.0*[inhibitor]	-46.0	98.0	0.0	102.0
Cc1cccc(NC2=NC(C)(C)N=C(N)N2)c1	-1.1	174.0	28.2	110.0	99.0	-6.0	/	/	/
CN1C(=O)S/C(=C/c2ccccc2OCc2ccc(C(=O)O)cc2)C1=O	-0.6	110.0	9.9	/	/	/	/	/	/
C/C(=N\NC(=O)c1nnn(-c2nonc2N)c1CN(C)c1ccccc1)c1cccc(O)c1	0.4	103.0	-20.4	103.0	101.0	2.0	/	/	/
O=c1[nH]ncc(NCc2ccc(Cl)cc2)c1Cl	23.2	98.0	-1.7	132.0*	107.0	0.0	99.0	-4.0	101.0
O=C(C[n+]1cc(-c2ccccc2)n2c1CCC2)Nc1nc(-c2ccccc2)cs1	-0.9	99.0	27.4	102.0	166.0*	28.0	128.0	16.0	101.0
O=C(Nc1ccccc1)c1ccc(S(=O)(=O)N2CCOCC2)cc1	3.6	97.0	-14.4	136.0*	135.0*	10.0	103.0	2.0	101.0
CCOC(=O)C1=NN(c2ccc(F)cc2)C2=NC(C)=C(C(=O)OC)C(c3cccs3)N12 (stereo not given)	2.9	99.0	-17.1	94.0	85.0	-15.0	/	/	/
CCOC(=O)Cc1csc(NC(=S)NC(=O)c2cccc([N+](=O)[O-])c2)n1	6.3	100.0	11.8	139.0*	108.0	1.0	106.0	4.0	103.0
O=C(/C=C/c1ccc(Br)cc1)NC(=O)c1ccccc1O	18.6	94.0	44.6	98.0	89.0	-2.0	/	/	/

From PubChem BioAssay
